USP30 block = inhibitors of human USP30 deubiquitinase | Q70CQ3 | purified USP30, Ub-rhodamine cleavage fluorescence | inhibition, % at 25 µM | 47,000 tested, 5.3% active | AID 1645860
Target sequence (Q70CQ3 whole entry, looked up): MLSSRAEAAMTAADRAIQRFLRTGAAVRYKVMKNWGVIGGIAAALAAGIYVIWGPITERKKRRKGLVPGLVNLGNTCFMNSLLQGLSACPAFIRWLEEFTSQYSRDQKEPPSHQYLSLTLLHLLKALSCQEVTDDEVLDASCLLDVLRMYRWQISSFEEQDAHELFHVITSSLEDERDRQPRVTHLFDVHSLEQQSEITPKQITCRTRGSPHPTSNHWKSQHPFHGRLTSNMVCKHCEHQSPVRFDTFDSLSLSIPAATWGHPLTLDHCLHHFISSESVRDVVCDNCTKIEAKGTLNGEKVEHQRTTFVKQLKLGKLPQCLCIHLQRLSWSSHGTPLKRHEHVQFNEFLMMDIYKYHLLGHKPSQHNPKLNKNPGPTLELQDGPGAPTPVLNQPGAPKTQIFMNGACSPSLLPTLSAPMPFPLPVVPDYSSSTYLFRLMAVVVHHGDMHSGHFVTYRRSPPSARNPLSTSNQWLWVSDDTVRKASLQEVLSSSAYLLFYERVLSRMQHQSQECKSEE
USP17 block = blocks human USP17 ubiquitin-rhodamine cleavage; inhibition, % at 50 µM; A8MUK1; 47,000 tested, 6.5% active; purified USP17, Ub-rhodamine cleavage fluorescence, 3 h
USP28 inh = blocks human USP28 ubiquitin-rhodamine cleavage; purified USP28, Ub-rhodamine cleavage fluorescence, 30 min; inhibition, % at 25 µM; AID 1645857; Q96RU2; 47,000 tested, 3% active
OTUD3 block = inhibitors of human OTUD3 deubiquitinase; purified OTUD3, Ub-rhodamine fluorescence, 2 h; inhibition, % at 25 µM; Q5T2D3; 47,000 tested, 0.7% active
The depositor's hits bear a star; i = inactive; · = no result given. An excerpt weighted towards active compounds, which were near 11% of everything screened. Rule as the data show it: active = inhibition above about 30%; inactive = the rest.

SMILES	USP30 block	USP17 block	USP28 inh	OTUD3 block
CCCCCC1CC2=C(C(=O)OC2=O)C(O)C(O)(CCCC)CC2=C1C(=O)OC2=O (stereo not drawn)	9.0	14.9	21.9	27.3
Cc1ccc(NC(=O)C2C3C=CC4(O3)C2C(=O)N(C2CCCCCC2)C4C(=O)NC2CCCCC2)cc1Cl (stereo not drawn)	2.2	48.8*	-3.0	0.1
Cc1sc(NC(=O)CN2CCCC2)nc1-c1ccc2c(c1)CCN2C(=O)c1cccc(F)c1	34.9*	18.5	26.8	4.5
Cn1c(=O)[nH]c(=O)c2c1nc(N1CCN(C(c3ccccc3)c3ccccc3)CC1)n2CCSc1ncccn1	30.3*	0.9	11.5	2.8
CCCCN1CC(C(=O)Nc2ccc(C(=O)Nc3ccc(Br)c(C)c3)cc2)CC1=O (stereo not drawn)	-26.9	39.0*	-2.4	-1.5
CCCCCCCCCCCCCCCc1cc(O)cc(O)c1	1.8	30.0*	-16.7	-5.5
Cc1ccc(NC(=O)CNc2nc(Nc3ccccc3)nc(Nc3ccccc3)n2)cc1	0.8	6.9	-11.0	-5.2
COc1cccc(Cn2nc3n(C(C)C)c(=O)c4ccc(C(=O)NCC(C)C)cc4n3c2=O)c1	23.4	32.7*	15.0	22.2
CCN(c1ccccc1)S(=O)(=O)c1ccc(C(=O)Nc2nc3ccc(F)cc3s2)cc1	-229.9	54.9*	-30.3	-26.5
CCCCc1nc(SCC(=O)Nc2ccc(OC)cc2)c2c3c(sc2n1)COC(C)(C)C3	-9.2	-0.5	-13.2	-7.9
COc1ccc(NC(=O)CSc2ncnc3c2sc2nc(CC(C)C)c4c(c23)CCC4)cc1	20.7	8.0	21.2	10.0
CN(C)C(=O)[C@H]1CCS(=O)(=O)[C@@H]2CN(Cc3ccc(F)cc3)C[C@H]12	-4.2	-16.9	-11.4	-6.4
O=C(Nc1ccc(-c2nccs2)cc1)c1ccc(F)cc1Cl	-17.4	21.6	3.2	-4.1
Cc1ccsc1CNC(=O)Nc1ccc(C(F)(F)F)cc1	26.7	43.2*	16.2	9.0
CCCCc1cc(C(=O)N2CCC[C@]3(C)NC(=O)CCC[C@H]23)n[nH]1	16.3	7.0	13.2	9.9
CCc1cnc(N2CCC3(CCN(C(=O)c4cscn4)C3)CC2)nc1	-1.7	-10.0	1.9	3.0
CCN(c1ccccc1)c1nnc(NC(=O)Nc2ccccc2C(F)(F)F)s1	16.7	2.0	17.2	11.5
NC(=O)Cn1c(=O)n(Cc2ccc(C(=O)NC3CCCC3)cc2)c(=O)c2ccccc21	28.6	53.1*	22.9	22.6
O=C(Cn1c(=O)c2cccn2c2ccccc21)NCc1ccc(F)cc1	-138.0	0.5	1.5	0.1
CC(CNC(=O)Cn1c(=O)c2cccn2c2ccccc21)c1ccccc1 (stereo not drawn)	32.2*	16.6	14.4	11.4
COc1ccccc1-c1nc2c3c(C)c(C)n(CCCN(C)C)c3ncn2n1	-92.3	-14.9	-10.9	-12.6
CCC(=O)Nc1ccc2c(c1)nc(CSc1nccc(C)n1)n2CC	5.9	-5.1	91.9*	-1.8
CCCc1nc2sc3c(N(CC)CC)ncnc3c2c2c1CCC2	-8.6	-2.1	52.3*	1.2
CCNC(=O)N1CC(C(=O)Nc2ccc(F)cc2)C2(CCOCC2)C1 (stereo not drawn)	8.1	-2.3	-9.8	2.6
O=C(CSc1nnc(-c2ccncc2)n1Cc1ccccc1)c1ccc2[nH]c(O)cc2c1	-48.2	57.7*	27.5	-5.4
SMILES	USP30 block	USP17 block	USP28 inh	OTUD3 block
O=C(COc1ccc(-n2cnnn2)cc1)Nc1cc(Cl)ccc1Oc1ccccc1	5.9	16.6	19.7	7.5
N#Cc1ccc(C(=O)Nc2cnc(N3CCCCCC3)nc2)cc1	·	52.7*	·	0.0
CCOC(=O)Cc1nc2ccccc2n(CC2CC2)c1=O	-15.0	-13.1	-0.3	-3.9
CN1CCN(Cc2cccnc2)C(=O)C12CCN(Cc1ccc[nH]1)CC2	-13.5	46.5*	54.5*	6.4
O=C(Nc1ccc2c(c1)OCCO2)c1cc(CN2CCOCC2)on1	8.7	·	52.9*	-0.2
COc1ccc2c(c1)C[C@@H](c1cccnc1)N[C@H]2c1cccc(F)c1	13.7	4.3	4.8	4.5
COc1cccc(-c2nc(-c3cn(Cc4ccc(C)cc4)nn3)no2)c1	9.5	4.0	7.8	2.4
O=C(c1cnn2ccccc12)N1CCN(S(=O)(=O)/C=C/c2ccccc2)CC1	32.9*	11.4	11.2	10.5
O=C(Cn1cccc(S(=O)(=O)N2CCCCCC2)c1=O)NCC1CCCO1 (stereo not drawn)	-19.7	0.4	-1.7	-3.8
Cc1ccc(NC(=O)c2cccc(-n3cnnn3)c2)cc1	15.0	10.6	6.1	7.6
